SW480 rereplic – inducers of DNA re-replication in SW480 colon cancer cells; SW480 DNA re-replication, Hoechst DNA content imaging, 48 h; Potency, µM (titrated, usually from 46.1 µM), usual class: activators; 340,000 tested, 1.8% active; note: nearly all actives have a fitted effect of over 55% in size
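Image-based read-out: total Hoechst fluorescence of nuclei (405 nm excitation, 500-530 nm emission), with hits raising the fraction of high-intensity nuclei. SW480 colon cells incubated 48 hr with compounds at 37 C.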
MCF10A rerep – induces DNA re-replication in MCF 10a normal breast cells; Potency, µM (doses to about 46.1 µM), most hits filed as activators; MCF 10A DNA re-replication, Hoechst nuclear intensity, 48 h; AID 624296; 350,000 tested, 2.9% active; note: nearly all actives have a fitted effect of over 50% in size
KB-3-1 tox – KB-3-1 parental cell cytotoxicity; KB-3-1 viability, CellTiter-Glo ATP luminescence, 72 h; Potency, µM (doses to about 46.1 µM), most hits filed as cytotoxic; 400,000 tested, 1.4% active; note: nearly all actives have a fitted effect of over 60% in size
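Cytotoxicity in the drug-sensitive parental line KB-3-1 was scored as loss of CellTiter-Glo luminescence following 72 h incubation with compound. Values come from curve fitting of normalized concentration-response data.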
KB-V1 cytotox – KB-V1 MDR subline cytotoxicity; KB-V1 MDR cells viability, CellTiter-Glo, 72 h; Potency, µM (highest dose often 46.1 µM), hits mostly cytotoxic; 400,000 tested, 3.4% active; note: nearly all actives have a fitted effect of over 60% in size
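Potencies derive from concentration-effect curves fitted to normalized luminescence (CellTiter-Glo) of KB-V1 cells treated for 72 h at 37 degrees C in phenol-red-free DMEM containing 10% FBS.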
ELG1 DNA repair – ELG1-dependent DNA repair inhibition; 330,000 tested, 2.3% active; HEK293T ELG1-luciferase reporter, luminescence, 16 h; DNA damage induced by 5-fluorouridine; Potency, µM (titrated, usually from 46.1 µM), actives largely listed as inhibitors; note: nearly all actives have a fitted effect of over 55% in size
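Quantitative HTS, concentration-response format. 2,000 cells/well co-treated with 5-fluorouridine and compound, 16 hr in 5% CO2 at 37 °C; ONE-Glo luminescence read after 30 min.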
Hits are given with their value; ! = a repeat was not active; [ ] = dose if it differs, or a comment. Shown are actives, neighbours in structure and some others; about 8.2% of the full set was active somewhere. Calls come from the whole dose curve; as a rule, active = well fitted curve in the direction sought with a large enough effect; inconclusive = small, poorly fitted or top-dose-only effect, or another doubt; inactive = no such curve, though single readings can be large; an effect the other way counts as inactive or inconclusive.

How did O=C(NCc1ccccc1F)C(=O)NCC(c1ccc2c(c1)OCO2)N1CCOCC1 (centres undefined) do in these assays?
KB-3-1 tox: inactive; KB-V1 cytotox: inactive

How did CS(=O)(=O)c1cccc(-c2nnc(NC(=O)c3ccc4ncsc4c3)o2)c1 do in these assays?
SW480 rereplic: inactive; MCF10A rerep: inactive; KB-3-1 tox: inactive; KB-V1 cytotox: inactive; ELG1 DNA repair: inactive

Results for Cc1nc(-c2ccccc2)sc1CCNC(=O)C(=O)Nc1ccc(F)c(Cl)c1 ?
KB-3-1 tox: inactive; KB-V1 cytotox: inconclusive

What do the screens show for `Cc1cccc(N2CCN(C(=O)CCS(=O)(=O)c3ccc(Br)cc3)CC2C)c1` (centres undefined)?
SW480 rereplic: inactive; MCF10A rerep: inactive; KB-3-1 tox: inactive; KB-V1 cytotox: inconclusive; ELG1 DNA repair: inconclusive

Results for CCOc1ccccc1NC(=O)CSc1nc2ccccc2c(=O)n1CC1CCCO1 (centres undefined) ?
SW480 rereplic: inactive; MCF10A rerep: inactive; KB-3-1 tox: inactive; KB-V1 cytotox: inconclusive; ELG1 DNA repair: inconclusive

What do the screens show for `CCCCOC(=O)n1c(SCC(=O)N(C)C)nc2ccccc21`?
SW480 rereplic: inactive; MCF10A rerep: inactive; KB-3-1 tox: inactive; KB-V1 cytotox: 16µM; ELG1 DNA repair: inactive

What do the screens show for `CCOc1ccccc1NC(=O)c1cn(C2CCCCC2)c(=O)c2c1c1ccccc1n2C`?
KB-3-1 tox: inactive; KB-V1 cytotox: inactive

Results for COc1ccc([C@H]2[C@H](C(=O)OC(C)(C)C)N3N=Cc4ccccc4C3C23C(=O)c2ccccc2C3=O)cc1OC (some centres undefined) ?
SW480 rereplic: inactive; MCF10A rerep: inactive; KB-3-1 tox: inactive; KB-V1 cytotox: 8.2µM; ELG1 DNA repair: inactive

How did COc1ccccc1CNc1nc(-c2ccco2)nn1S(=O)(=O)c1ccc(C)cc1 do in these assays?
KB-3-1 tox: inactive; KB-V1 cytotox: inactive

What do the screens show for `CCCCCCc1cc2cc(-c3nnc(-c4ccccc4O)o3)c(=O)oc2cc1O`?
SW480 rereplic: 2.31µM; MCF10A rerep: 0.731µM; KB-3-1 tox: inconclusive; KB-V1 cytotox: 13µM; ELG1 DNA repair: inconclusive

What do the screens show for `Cc1ccccc1CN1C(=O)c2ccccc2C1c1nnnn1Cc1ccccc1` (centres undefined)?
KB-3-1 tox: inactive; KB-V1 cytotox: inconclusive

How did COc1ccc(-c2cc(C(F)F)n3ncc(C(=O)N4CCCc5ccccc54)c3n2)cc1 do in these assays?
SW480 rereplic: inactive; MCF10A rerep: inactive; KB-3-1 tox: inactive; KB-V1 cytotox: inactive; ELG1 DNA repair: inactive

Results for COc1ccc(NC(=O)c2sccc2SCc2cccc(C(F)(F)F)c2)cc1 ?
SW480 rereplic: inactive; MCF10A rerep: inactive; KB-3-1 tox: inactive; KB-V1 cytotox: 16µM; ELG1 DNA repair: inactive

How did COc1cc(C(=O)CCN2CCC(c3ccccc3)C2)cc(OC)c1OC (centres undefined) do in these assays?
SW480 rereplic: inconclusive; MCF10A rerep: 3.66µM; KB-3-1 tox: inactive; KB-V1 cytotox: inactive; ELG1 DNA repair: inactive

Results for COc1ccccc1NC(=O)c1cnc(SCC(=O)NCCc2ccccc2)n(C)c1=O ?
SW480 rereplic: inactive; MCF10A rerep: inactive; KB-3-1 tox: inactive; KB-V1 cytotox: inactive; ELG1 DNA repair: inconclusive

How did Cc1ccc(-c2cc(C(=O)N/N=C/c3ccccc3O)n[nH]2)o1 do in these assays?
SW480 rereplic: 3.3µM; MCF10A rerep: 18µM; KB-3-1 tox: inconclusive; KB-V1 cytotox: inconclusive; ELG1 DNA repair: inactive

How did O=C1C2=C(Nc3ccccc3SC2c2ccc(C(F)(F)F)cc2)c2ccccc21 (centres undefined) do in these assays?
KB-3-1 tox: inconclusive; KB-V1 cytotox: 16.4µM

What do the screens show for `Cc1ccc(NC(=O)Cn2cc(S(=O)(=O)c3ccccc3)c(=O)c3cc4c(cc32)OCO4)cc1`?
KB-3-1 tox: inactive; KB-V1 cytotox: inconclusive

Results for CCN(CC)c1ccc(/C=N/NC(=S)NC)c(O)c1 ?
SW480 rereplic: inactive; MCF10A rerep: 1.3µM; KB-3-1 tox: 9.2µM; KB-V1 cytotox: inactive; ELG1 DNA repair: inconclusive

Results for c1ccc2c(c1)OCCOCCOCCOCCOCCOc1ccccc1OCCOCCOCCO2 ?
SW480 rereplic: inconclusive; MCF10A rerep: inconclusive; KB-3-1 tox: 5.2µM; KB-V1 cytotox: 5.2µM; ELG1 DNA repair: inconclusive

How did Cc1nc(N2CCN(Cc3ccc4c(c3)OCO4)CC2)c2oc3ccccc3c2n1 do in these assays?
SW480 rereplic: inconclusive; MCF10A rerep: 11.6µM; KB-3-1 tox: inconclusive; KB-V1 cytotox: inconclusive

Results for N=c1c(C(=O)NC2CCCCC2)cc2c(=O)n3ccccc3nc2n1Cc1cccnc1 ?
SW480 rereplic: 15µM; MCF10A rerep: inconclusive; KB-3-1 tox: inactive; KB-V1 cytotox: inactive; ELG1 DNA repair: inactive

How did O=C(CN(Cc1ccco1)C(=O)c1cc(=O)[nH]c2ccccc12)Nc1ccccc1Br do in these assays?
SW480 rereplic: inactive[9.22 µM]; MCF10A rerep: inactive; KB-3-1 tox: inactive; KB-V1 cytotox: inactive; ELG1 DNA repair: 21µM

How did COC(=O)N/N=C\c1c(C)nn(-c2ccccc2)c1Cl do in these assays?
SW480 rereplic: inconclusive; MCF10A rerep: inactive; KB-3-1 tox: inactive; KB-V1 cytotox: inactive; ELG1 DNA repair: inconclusive

What do the screens show for `O=C(C[n+]1ccccc1Cl)c1ccccc1`?
KB-3-1 tox: inactive; KB-V1 cytotox: inactive

What do the screens show for `COc1ccc(NC(=O)Nc2ccc(F)cc2F)c(C)c1`?
SW480 rereplic: inactive; MCF10A rerep: inactive; KB-3-1 tox: inactive; KB-V1 cytotox: inactive; ELG1 DNA repair: inconclusive

How did COc1cc(C(=O)N/N=C/c2ccccn2)cc(OC)c1OC do in these assays?
SW480 rereplic: 18.4µM; MCF10A rerep: 20.6µM; KB-3-1 tox: 18.4µM; KB-V1 cytotox: inconclusive; ELG1 DNA repair: inconclusive

Results for COc1ccc2cc(C(=O)C3CCCN(C(=O)c4cnn(C(C)C)c4)C3)ccc2c1 (centres undefined) ?
SW480 rereplic: inactive; MCF10A rerep: inactive; KB-3-1 tox: inactive; KB-V1 cytotox: inconclusive; ELG1 DNA repair: inactive

How did COc1cccc(CNC(=O)Cn2ccc3cc(S(=O)(=O)N4CCCCCC4)ccc32)c1OC do in these assays?
SW480 rereplic: inactive; MCF10A rerep: inactive; KB-3-1 tox: inactive; KB-V1 cytotox: inactive; ELG1 DNA repair: inconclusive

How did C[C@@]12C(=O)Nc3cc(Cl)ccc3C(=O)N1[C@H]1c3cc(Cl)ccc3OC[C@@H]1[C@@H]2c1ccccc1 do in these assays?
SW480 rereplic: inconclusive; MCF10A rerep: inconclusive; KB-3-1 tox: inconclusive; KB-V1 cytotox: inconclusive; ELG1 DNA repair: inactive

How did Cc1cc2nc(/C(C#N)=C/c3ccncc3)[nH]c2cc1C do in these assays?
SW480 rereplic: 13µM; MCF10A rerep: 23.1µM; KB-3-1 tox: inactive; KB-V1 cytotox: inactive; ELG1 DNA repair: inactive

How did Cc1c(-c2ccc(Cl)cc2)oc(=O)c2c(N)n(-c3ccccc3)nc12 do in these assays?
SW480 rereplic: inactive; MCF10A rerep: inconclusive; KB-3-1 tox: inconclusive; KB-V1 cytotox: 21µM; ELG1 DNA repair: inconclusive

What do the screens show for `O=C(CSCC(=O)NN=Cc1ccccc1O)NN=Cc1ccccc1O`?
SW480 rereplic: inconclusive; MCF10A rerep: 14.6µM

How did O=c1cc(O)c2ccc(O)cc2o1 do in these assays?
SW480 rereplic: inactive; MCF10A rerep: inactive; KB-3-1 tox: inactive; KB-V1 cytotox: inactive; ELG1 DNA repair: inactive

Compound activity deposited in PubChem by National Center for Advancing Translational Sciences (NCATS).
